From PubChem BioAssay (Tox21)
Inconclusive results are not listed. Active and inactive are the calls of the source. Unless noted, calls come from the whole dose curve; as a rule, active = well fitted curve in the direction sought with a large enough effect in the repeat runs; inconclusive = weak or mixed curves; inactive = no such curve, though single readings can be large; an effect the other way counts as inactive or inconclusive.

Key:
[1] = qHTS assay to identify small molecule agonists of the estrogen receptor alpha (ER-alpha) signaling pathway in the presence of an antagonist - cell viability counter screen (AID 1259386);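 note: cells exposed to compounds for 22 h at 37 °C before the viability read; nearly all actives have a fitted effect of over 30% in size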; note: potency is the fitted concentration of half-maximal effect; for activity change, negative = cytotoxicity: series mostly up to about 92 µM
How it was run: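 Read-out: CellTiter-Fluor fluorescence after 1hr reagent incubation, measured in the same wells as the luciferase readout. VM7Luc4E2 cells were exposed to 15 compound concentrations with 10.0nM ICI-182,780 for 22hr at 37C.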

[2] = molecular target: Progesterone receptor (Homo sapiens) (UniProt P06401); experiment: qHTS assay to identify small molecule agonists of the progesterone receptor (PR) signaling pathway (AID 1346784; calls by dose curve; note: nearly all actives have a fitted effect of over 30% in size)
How it was run: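 Cells (PR-UAS-bla HEK 293T, GripTite) were plated in assay medium containing 2% charcoal-stripped FBS and incubated 6 hr. Test compounds in DMSO were added for 16 hr at 37C. FRET substrate was then loaded for 2 hr at room temperature before fluorescence reading.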

[3] = molecular target: Progesterone receptor (Homo sapiens) (UniProt P06401); experiment: qHTS assay to identify small molecule antagonists of the progesterone receptor (PR) signaling pathway (AID 1346795; active = well fitted inhibition curve with a large enough effect in the signal ratio in the repeat runs, not every such curve was filed as active; the % refers to the signal ratio; note: potency is the fitted concentration of half-maximal effect)
How it was run: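 Antagonist mode: compounds tested against 1 nM (final) promegestone stimulation in HEK293T cells expressing PR-UAS-bla reporter, 16 hr at 37C, 5% CO2; beta-lactamase activity detected via B/G FRET substrate after 2 hr at room temperature.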

[4] = qHTS assay to identify small molecule agonists of the progesterone receptor (PR) signaling pathway - cell viability counter screen (AID 1346799; calls by dose curve; note: nearly all actives have a fitted effect of over 45% in size; note: potency is the fitted concentration of half-maximal effect)
How it was run: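 Cells (PR-UAS-bla HEK293T) are plated at 3,000/well in 2% charcoal-stripped FBS medium, rested 6 hr, dosed and incubated 16 hr at 37C. CellTiter-Glo is then added and luminescence measured after 30 min at room temperature.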

[5] = qHTS assay to identify small molecule antagonists of the TGF-beta/Smad signaling pathway - cell viability counter screen (AID 1346824); note: nearly all actives have a fitted effect of over 50% in size
How it was run: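 SBE-bla HEK 293T cells, incubated overnight, then compound plus 0.25 ng/mL TGF-beta1 (stock added) for 5 hr at 37 C. Viability was read in the same wells by CellTiter-Glo luminescence after 30 min at room temperature.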

[6] = qHTS assay to identify small molecule agonists of the TGF-beta/Smad signaling pathway - cell viability counter screen (AID 1346829); note: top concentration of the series differs between compounds; nearly all actives have a fitted effect of over 45% in size
How it was run: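 Tox21 qHTS format: SBE-bla HEK 293T cells treated with DMSO-dissolved compounds for 5 hr; CellTiter-Glo luminescence after 30 min at room temperature.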

[7] = molecular target: Thyrotropin-releasing hormone receptor (Homo sapiens) (UniProt P34981); experiment: qHTS assay to identify small molecule antagonists of the thyrotropin-releasing hormone receptor (TRHR) signaling pathway (AID 1346877; active = well fitted inhibition curve with a large enough effect in the repeat runs, not every such curve was filed as active; note: series mostly up to about 51 µM)
How it was run: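 HEK293/TRHR cells, 18 h, 37 °C; Ca2+ dye 2 h; cpd 5 min RT; TRH 1 nM final; fluorescence read 3 min, 1 s intervals; 15 concs, triplicate.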

[8] = molecular target: Thyrotropin-releasing hormone receptor (Homo sapiens) (UniProt P34981); experiment: qHTS assay to identify small molecule agonists of the thyrotropin-releasing hormone receptor (TRHR) signaling pathway (AID 1346891; calls by dose curve;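 note: HEK293 cells expressing TRHR with calcium dye readout; series mostly up to about 58 µM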)
How it was run: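 Cells: TRHR-Hek293, seeded and incubated 18 h. Dye loading: 2 h at 37 °C. Compound added from DMSO stock by pin tool. Read-out: kinetic calcium fluorescence over 3 min.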

[9] = qHTS assay to identify small molecule agonists of the TGF-beta/Smad signaling pathway (AID 1346859; active = well fitted activation curve with a large enough effect in the signal ratio in the repeat runs, not every such curve was filed as active; the % refers to the signal ratio; note: series mostly up to about 77 µM)
How it was run: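 Reporter line: HEK 293T with stably integrated SBE-controlled beta-lactamase. Compound exposure lasts 5 hr at 37 C and 5% CO2; substrate loading follows for 2 hr at room temperature, with emission read at 460 and 530 nm.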

[10] = qHTS assay to identify small molecule antagonists of the progesterone receptor (PR) signaling pathway - cell viability counter screen (AID 1346798); note: nearly all actives have a fitted effect of over 50% in size; note: potency is the fitted concentration of half-maximal effect; for activity change, negative = cytotoxicity: series mostly up to about 92 µM
How it was run: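 Counter screen for cytotoxicity: viability of PR-UAS-bla HEK293T cells was measured with CellTiter-Glo luminescence following 16 hr compound exposure in the presence of R5020.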
% is set by controls: 0 for no effect and ±100 for the full control effect.

Thyrotropin-releasing hormone receptor (Homo sapiens), sequence (P34981 whole entry, looked up): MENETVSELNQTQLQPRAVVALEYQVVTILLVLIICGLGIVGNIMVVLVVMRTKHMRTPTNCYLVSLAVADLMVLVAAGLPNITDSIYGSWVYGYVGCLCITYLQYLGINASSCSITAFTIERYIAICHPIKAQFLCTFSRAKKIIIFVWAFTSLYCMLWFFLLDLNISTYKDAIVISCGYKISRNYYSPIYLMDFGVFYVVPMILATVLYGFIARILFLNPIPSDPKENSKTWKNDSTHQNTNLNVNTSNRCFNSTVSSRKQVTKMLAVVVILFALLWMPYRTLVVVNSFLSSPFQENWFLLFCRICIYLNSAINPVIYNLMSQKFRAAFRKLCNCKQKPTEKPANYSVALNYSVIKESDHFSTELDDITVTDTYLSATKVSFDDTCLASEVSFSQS
Progesterone receptor (Homo sapiens), sequence (P06401 whole entry, looked up): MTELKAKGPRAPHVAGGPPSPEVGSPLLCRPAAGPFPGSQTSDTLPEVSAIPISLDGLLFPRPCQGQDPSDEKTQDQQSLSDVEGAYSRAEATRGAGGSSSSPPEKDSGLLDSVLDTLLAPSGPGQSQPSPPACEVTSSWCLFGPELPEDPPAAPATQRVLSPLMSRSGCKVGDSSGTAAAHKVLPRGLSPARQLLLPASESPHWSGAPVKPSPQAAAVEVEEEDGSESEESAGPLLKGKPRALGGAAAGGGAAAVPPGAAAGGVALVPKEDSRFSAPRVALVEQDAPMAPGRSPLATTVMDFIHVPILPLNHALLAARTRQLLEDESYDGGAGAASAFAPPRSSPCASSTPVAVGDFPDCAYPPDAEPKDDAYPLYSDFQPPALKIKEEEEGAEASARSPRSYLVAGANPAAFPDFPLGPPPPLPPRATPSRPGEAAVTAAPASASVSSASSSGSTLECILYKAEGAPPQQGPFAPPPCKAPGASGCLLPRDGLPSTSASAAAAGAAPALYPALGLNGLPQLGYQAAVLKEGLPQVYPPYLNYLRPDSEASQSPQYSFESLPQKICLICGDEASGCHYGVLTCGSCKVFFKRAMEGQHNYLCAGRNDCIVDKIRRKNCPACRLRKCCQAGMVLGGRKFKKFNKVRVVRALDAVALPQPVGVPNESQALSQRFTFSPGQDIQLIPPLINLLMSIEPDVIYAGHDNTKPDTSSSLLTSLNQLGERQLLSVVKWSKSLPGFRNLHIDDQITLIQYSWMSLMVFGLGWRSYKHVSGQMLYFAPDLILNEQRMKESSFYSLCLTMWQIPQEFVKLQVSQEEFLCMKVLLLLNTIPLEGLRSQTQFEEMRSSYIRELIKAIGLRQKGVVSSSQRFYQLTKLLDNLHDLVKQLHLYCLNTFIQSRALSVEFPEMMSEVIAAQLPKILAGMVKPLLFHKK

O=C1c2ccccc2C(=O)c2ccccc21
inactive: activity change, negative = cytotoxicity [1] 2.11% [at 19 µM] | activation [2] -0.0487% [at 19 µM] | activity change, negative = inhibition [3] 12.9% [at 18.9 µM] | activity change, negative = cytotoxicity [4] 2.43% [at 19 µM] | viability change, negative = cytotoxic [5] -2.72% [at 15.8 µM] | activity change, negative = cytotoxicity [6] -4.2% [at 15.8 µM] | activity, negative = inhibition [7] -1.2% [at 10.5 µM] | activation [8] -0.0612% [at 11.8 µM]

NC(=O)c1cc([N+](=O)[O-])cc([N+](=O)[O-])c1
inactive: Potency [1] | Potency [2] | Potency [3] | Potency [4] | Potency [5] | outcome [6] | outcome [9] | outcome [7] | outcome [8]

CNC(=O)Oc1ccc(N(C)C)c(C)c1
inactive: Potency [1] | Potency [2] | Potency [3] | Potency [4] | Potency [5] | outcome [6] | outcome [9] | outcome [7] | outcome [8]

CCOC(=O)CP(=O)(OCC)OCC
inactive: Potency [1] | Potency [2] | Potency [3] | Potency [4] | Potency [5] | outcome [6] | outcome [9] | outcome [7] | outcome [8]

Cc1ncc(CNC(=O)N(CCCl)N=O)c(N)n1
inactive: Potency [1] | Potency [2] | Potency [3] | Potency [4] | Potency [5] | outcome [6] | outcome [9] | outcome [7] | outcome [8]

CN(N=O)C(N)=O
inactive: Potency [1] | Potency [2] | Potency [3] | Potency [4] | Potency [5] | outcome [6] | outcome [9] | outcome [7] | outcome [8]

CCN(Cc1ccc(Cl)nc1)/C(=C/[N+](=O)[O-])NC
inactive: Potency [1] | Potency [2] | Potency [10] | Potency [4] | Potency [5] | outcome [6] | outcome [9] | outcome [7] | outcome [8]

CNC(=O)N(C)c1nc2ccccc2s1
inactive: Potency [1] | Potency [2] | Potency [4] | Potency [5] | outcome [6] | outcome [9] | outcome [7] | outcome [8]

COC(=O)C(c1ccccc1)C1CCCCN1 (stereo unspecified)
inactive: Potency [1] | Potency [2] | Potency [10] | Potency [4] | Potency [5] | outcome [6] | outcome [9] | outcome [7] | outcome [8]

CCN(CC)C(=O)[C@@H]1C=C2c3cccc4[nH]cc(c34)C[C@H]2N(C)C1
inactive: Potency [2] | Potency [3] | Potency [5] | outcome [6] | outcome [9] | outcome [7] | outcome [8]
active: Potency [1] 56.7 µM

CNNC
inactive: Potency [1] | Potency [2] | Potency [10] | Potency [4] | Potency [5] | outcome [6] | outcome [9] | outcome [7] | outcome [8]

CC(C)CP(=S)(S)CC(C)C
active: Potency [3] 0.486 µM
inactive: Potency [1] | Potency [2] | Potency [5] | outcome [6] | outcome [9] | outcome [7] | outcome [8]

Cc1cc(C)nc(Nc2ccccc2)n1
inactive: Potency [1] | Potency [2] | Potency [10] | Potency [4] | Potency [5] | outcome [6] | outcome [9] | outcome [7] | outcome [8]

CC1CCCCC1NC(=O)Nc1ccccc1 (stereo unspecified)
inactive: Potency [1] | Potency [2] | Potency [10] | Potency [4] | Potency [5] | outcome [6] | outcome [9] | outcome [7] | outcome [8]

C1CCC(C2CCCCC2)CC1
active: Potency [10] 15.4 µM | Potency [4] 8.63 µM
inactive: Potency [1] | Potency [2] | Potency [5] | outcome [6] | outcome [9] | outcome [7] | outcome [8]

CN1C(=S)CN=C(c2ccccc2)c2cc(Cl)ccc21
inactive: Potency [1] | Potency [2] | Potency [5] | outcome [6] | outcome [9] | outcome [7] | outcome [8]
active: Potency [3] 21.1 µM

CCOP(=S)(OCC)SCSP(=S)(OCC)OCC
inactive: Potency [1] | Potency [2] | Potency [10] | Potency [4] | Potency [5] | outcome [6] | outcome [9] | outcome [7] | outcome [8]

CC1(C(=O)Nc2ccc(O)c(Cl)c2Cl)CCCCC1
inactive: Potency [1] | Potency [2] | Potency [5] | outcome [6] | outcome [7] | outcome [8]
active: Potency [3] 27.3 µM

C[C@]12CC[C@H]3[C@@H](CCC4=CC(=O)CC[C@@]43C)[C@@H]1CC[C@@H]2C(=O)O
inactive: Potency [1] | Potency [2] | Potency [10] | Potency [4] | Potency [5] | outcome [6]

CCOP(=S)(OCC)Oc1cc(-c2ccccc2)on1
inactive: Potency [1] | Potency [2] | Potency [10] | outcome [6] | outcome [9] | outcome [7] | outcome [8]

CCCCOC(=O)[C@@H](C)Oc1ccc(Oc2ccc(C#N)cc2F)cc1
inactive: Potency [1] | Potency [2] | Potency [10] | Potency [4] | Potency [5] | outcome [6] | outcome [7] | outcome [8]

CC(Oc1ccc(Oc2ncc(C(F)(F)F)cc2Cl)cc1)C(=O)O (stereo unspecified)
active: Potency [10] 7.7 µM
inactive: Potency [1] | Potency [2] | Potency [5] | outcome [6] | outcome [9]

CCCSP(=O)(OCC)Oc1ccc(Br)cc1Cl (stereo unspecified)
active: Potency [3] 11.8 µM
inactive: Potency [1] | Potency [2] | Potency [5] | outcome [6] | outcome [9] | outcome [7] | outcome [8]

COP(N)(=S)Oc1ccccc1C(=O)OC(C)C (stereo unspecified)
inactive: Potency [1] | Potency [2] | Potency [10] | Potency [4] | outcome [6] | outcome [9]
